Experimental data from PubChem BioAssay (NCI).
This is part of a sample that, as a whole, favours compounds with a hit. Of some 83,000 tested, about 20% had one in any assay.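 Cells were grown in 96-well plates and exposed to the test compound at a single concentration for 48 hours; results are reported as percent growth, with values below 10 considered active.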 Calls of active or inactive are those of the source.

Each compound was assayed on MDA-MB-435 melanoma (assay: NCI-60 one-dose screen, 48 h (100 = growth as untreated, 0 = no growth, -100 = all killed)). Conditions: 10 µM unless noted.

Compound | growth
Cc1cccc(Cc2cnc(NC(=O)CCc3ccc(C)o3)s2)c1 | -23.1% (active)
C=CC(=O)NC(=O)Nc1ccccc1Cl | 82.4% (inactive)
COc1cccc(-c2nc3sccn3c2-c2ccnc(NCCNC(=O)c3ccccc3)n2)c1 | 55.2% (inactive)
COc1ccc(-c2nn(-c3ccc(NC(=O)Nc4ccc(Cl)c(C(F)(F)F)c4)cc3)cc2-c2ccncc2)cc1Cl | -16.6% (active)
CC(C)CNCC(O)COc1ccc(C(C)(C)c2ccc(OCC(O)CNCC(C)C)cc2)cc1 (stereo not given) | 7.56% (active)
Cc1ccc2[nH]c3nc4cccnc4c(C)c3c2c1 | 108% (inactive)
COc1ccc(-c2nn(-c3ccc(NC(=O)Nc4ccc(Cl)c(Cl)c4)cc3)cc2-c2ccncc2)cc1Cl | 6.69% (active)
Nc1nccc2c1ccn2-c1cccc(NC(=O)c2ccc(N3CCOCC3)c(C(F)(F)F)c2)c1 | 2.02% (active)
Cc1cc[n+](CCCC[n+]2ccc(C)cc2)cc1 | 102% (inactive)
COC1=C(OC)C(=O)C=CC1=O | 116% (inactive)
CC/C(=C(\CC)c1ccc(OCCN(CC)CC)cc1)c1ccc(OCCN(CC)CC)cc1 | 15.4% (inactive)
COc1cccc(-c2nc3sccn3c2-c2ccnc(NCCNC(=O)Nc3cccc(C(F)(F)F)c3)n2)c1 | 21.5% (inactive)
COc1ccc(-c2cnc(-c3ccc(F)cc3)[nH]2)cc1 | -6.97% (active)
O=C(Nc1ccc(-n2cc(-c3ccncc3)c(-c3ccc(O)c(Cl)c3)n2)cc1)c1ccc(Cl)c(C(F)(F)F)c1 | 16% (inactive)
C=CC(=O)Nc1cccc(Nc2nc(Nc3ccc(OCCOC(F)F)cc3)ncc2F)c1 | 9.37% (active)
O=[N+]([O-])c1cccc(C(c2ccccc2)c2ccccc2)c1 | 99.5% (inactive)
O=C(NCCNc1nccc(-c2c(-c3cccc(O)c3)nc3sccn23)n1)Nc1cccc(C(F)(F)F)c1 | -3.01% (active)
O=C(Nc1cccc(-n2ccc3c(NC(=O)c4ccccc4)nccc32)c1)c1cc(N2CCOCC2)cc(C(F)(F)F)c1 | -13.3% (active)

What follows are compounds tested on SW-620 colon in the same assay as above. Conditions: 10 µM unless noted.

Compound | growth
O=C(Cn1c2ccccc2c2ccncc21)N/N=C/c1c[nH]c2ccccc12 | 34.3% (inactive)
Cc1ccc(-c2nc3c(N=Nc4ccc(S(N)(=O)=O)cc4)c(N)nn3c(N)c2C#N)cc1 | 16.5% (inactive)
O=C(Nc1ccccc1Cl)c1c[nH]c(=O)c(-c2ccc(N3CCCOC4(CC4)C3)cc2)c1 | 78.1% (inactive)
OC(COc1ccccc1Cl)CN1CCN(c2ccc(Cl)cc2)CC1 (stereo not given) | 108% (inactive)
O=C1C(Cl)=C(Nc2ccccc2)C(=O)C(Cl)=C1Nc1ccccc1 | 107% (inactive)
CC(=O)Nc1ccc([I+]c2ccc([N+](=O)[O-])cc2)cc1 | 95.1% (inactive)
CCN1CCN(Cc2ccc(NC(=O)Nc3cccc(-n4ccc5c(NC(=O)c6ccccc6)nccc54)c3)cc2C(F)(F)F)CC1 | 86.6% (inactive)
O=C(Nc1cccc(-n2ccc3c(NC(=O)c4ccccc4)nccc32)c1)c1cccc(C(F)(F)F)c1 | 20.2% (inactive)
CC(=O)N[C@@H](CNC(=O)c1cc(NC(=O)c2cc(NC(=O)c3cc(NC(=O)c4nccn4C)cn3C)cn2C)cn1C)CC(=O)Nc1cn(C)c(C(=O)Nc2cc(C(=O)Nc3cc(C(=O)Nc4cc(C(=O)NCCCN(C)CCCNC(=O)c5cccc(C(=O)O)c5)n(C)c4)n(C)c3)n(C)c2)n1 | 90.9% (inactive)
CCOC(=O)c1cnc2c(OC)ccc(OC)c2c1Cl | 107% (inactive)
NS(=O)(=O)c1ccc(Nc2nc(O)c(/C=C3\C=Nc4ccccc43)s2)cc1 | 99.6% (inactive)
CNC(=O)NN | 93.7% (inactive)
Cc1cc(O[C@@H]2O[C@@H](C)[C@H](O)[C@@H](O)[C@H]2O)c2c3c(c(O[C@@H]4O[C@@H](C)[C@H](O)[C@@H](O)[C@H]4O)cc2c1)C(=O)c1c(O)cccc1C3=O | 93.4% (inactive)
Cc1cccc(Cc2cnc(NC(=O)CCc3ccc(C)o3)s2)c1 | 30% (inactive)
C=CC(=O)NC(=O)Nc1ccccc1Cl | 53.6% (inactive)
COc1cccc(-c2nc3sccn3c2-c2ccnc(NCCNC(=O)c3ccccc3)n2)c1 | 114% (inactive)

Compound | growth
COc1ccc(-c2nn(-c3ccc(NC(=O)Nc4ccc(Cl)c(C(F)(F)F)c4)cc3)cc2-c2ccncc2)cc1Cl | 3.24% (active)
CC(C)CNCC(O)COc1ccc(C(C)(C)c2ccc(OCC(O)CNCC(C)C)cc2)cc1 (stereo not given) | 1.07% (active)
O=C(Nc1ccc(-n2ccc3c(NC(=O)c4ccccc4)nccc32)cc1)c1ccc(Cl)c(C(F)(F)F)c1 | -45.8% (active)
COc1ccc(-c2nn(-c3ccc(NC(=O)Nc4ccc(Cl)c(Cl)c4)cc3)cc2-c2ccncc2)cc1Cl | 17.6% (inactive)
COc1ccc(/C=C/C(=O)/C=C(/C=C/c2ccc(OC)c(OC)c2OC)OB(F)F)c(OC)c1OC | 8% (active)
Cc1cc[n+](CCCC[n+]2ccc(C)cc2)cc1 | 103% (inactive)
COC1=C(OC)C(=O)C=CC1=O | 77.8% (inactive)
Cc1ccccc1C[P+](c1ccccc1)(c1ccccc1)c1ccccc1 | 22.8% (inactive)
CC/C(=C(\CC)c1ccc(OCCN(CC)CC)cc1)c1ccc(OCCN(CC)CC)cc1 | 9.59% (active)
COc1cccc(-c2nc3sccn3c2-c2ccnc(NCCNC(=O)Nc3cccc(C(F)(F)F)c3)n2)c1 | 88.9% (inactive)
COc1ccc(-c2cnc(-c3ccc(F)cc3)[nH]2)cc1 | 18.6% (inactive)
O=C(Nc1ccc(-n2ccc3c(NC(=O)c4ccccc4)ncnc32)cc1)c1ccc(Cl)c(C(F)(F)F)c1 | -3.54% (active)
C=CC(=O)Nc1cccc(Nc2nc(Nc3ccc(OCCOC(F)F)cc3)ncc2F)c1 | 19% (inactive)
O=C(NCCNc1nccc(-c2c(-c3cccc(O)c3)nc3sccn23)n1)Nc1cccc(C(F)(F)F)c1 | 30.3% (inactive)
O=C(Nc1cccc(-n2ccc3c(NC(=O)c4ccccc4)nccc32)c1)c1cc(N2CCOCC2)cc(C(F)(F)F)c1 | 14.2% (inactive)
O=C(Nc1ccc(-n2cc(-c3ccncc3)c(-c3ccc(O)c(Cl)c3)n2)cc1)c1cc(C(F)(F)F)cc(C(F)(F)F)c1 | 76.2% (inactive)
